Only some compounds are listed: those with a hit (about 32% of all), similar ones and a draw of the others.
PostGolgi ctrl: yeast control strain growth, post-Golgi counter-screen. 98,000 compounds, 5% hits. efflux-deficient yeast background strain, growth absorbance A615, 16 h. AID 738. inhibition, % at 10 µM
CYP2C9 inhib: inhibitors of human CYP2C9; P11712; CYP2C9 Supersomes, luciferin-H conversion, luminescence; inhibition, % at 5 µM; 96,000 compounds, 20% hits; AID 777;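 active = blocking of liver enzyme CYP2C9 beyond about 50% at 5 µM, limit read from the data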
Target sequence (P11712 whole entry, looked up): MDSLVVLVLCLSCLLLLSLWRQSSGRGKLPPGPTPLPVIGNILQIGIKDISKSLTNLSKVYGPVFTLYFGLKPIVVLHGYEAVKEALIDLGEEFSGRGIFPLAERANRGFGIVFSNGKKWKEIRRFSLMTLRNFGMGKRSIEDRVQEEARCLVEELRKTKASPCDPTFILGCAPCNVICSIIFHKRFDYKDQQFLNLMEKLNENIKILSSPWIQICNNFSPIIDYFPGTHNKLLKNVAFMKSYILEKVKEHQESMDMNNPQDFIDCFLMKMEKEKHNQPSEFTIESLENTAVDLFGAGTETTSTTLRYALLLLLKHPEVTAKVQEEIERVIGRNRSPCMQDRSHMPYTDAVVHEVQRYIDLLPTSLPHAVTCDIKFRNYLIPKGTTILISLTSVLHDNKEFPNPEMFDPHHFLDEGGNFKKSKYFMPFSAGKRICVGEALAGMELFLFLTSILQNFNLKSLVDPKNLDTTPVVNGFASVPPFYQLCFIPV
PostGolgi yeast: growth inhibition of a yeast mutant, post-Golgi transport screen; post-Golgi transport phenotypic cell assay; inhibition, % at 10 µM; 98,000 compounds, 0.9% hits; AID 739;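 note: yeast cells grown in 1536-well plates; yeast grown about 18 h at 30C before absorbance read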
CYP2C9 act: increases human cytochrome P450 2C9 activity; AID 1024; recombinant CYP2C9, luciferin-H conversion, luminescence; hits give high values; factor 1 = untreated enzyme, 0 = blocked; 96,000 compounds, 1.4% hits; activation factor at 5 µM; P11712;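 active = activation factor of 2 or more for CYP2C9 at a 5 µM dose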;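 note: 0 = sulfaphenazole-blocked wells and 1 = vehicle-only wells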
CYP2C19 inh: blocks human cytochrome P450 2C19 | CYP2C19 Supersomes, luciferin-H EGE luminescence, 30 min | P33261 | 96,000 compounds, 21% hits | inhibition, % at 5 µM | AID 778;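 active = CYP2C19 inhibition above a set limit at 5 µM in the primary screen, cut at about 50% in these data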;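 note: plate controls were negative control wells for no effect and 2.5 mM tranylcypromine positive control for full effect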
CYP2C19 act: activators of human cytochrome P450 2C19; AID 1025; activation factor at 5 µM; P33261; recombinant CYP2C19, luciferin-H EGE luminescence; hits give high values; 0 = fully inhibited enzyme, 1 = untreated enzyme; 96,000 tested, under 10 active;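 active = activation factor of at least 2 at 5 µM in the primary screen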;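 note: 0 = wells with 2.5 mM tranylcypromine and 1 = vehicle-only wells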
An asterisk follows results filed as active; · = no result given. Cut-off read from the data, not from the text of the source, unless noted: active = inhibition above about 30%; inactive = the rest.

SMILES | PostGolgi ctrl | CYP2C9 inhib | PostGolgi yeast | CYP2C9 act | CYP2C19 inh | CYP2C19 act
O=C(Nc1nc2ccc(S(=O)(=O)N3CCCCC3)cc2s1)c1ccncc1 | 8 | 84* | 3 | 0.2 | 86* | 0.1
COC(=O)c1ccccc1NC(=O)c1cccc(COc2ccccc2Cl)c1 | 0 | 28 | 2 | 0.7 | 20 | 0.8
Cc1cc(C)c(C(=O)CSC2=NC(N)=C(C#N)C3(CCCCC3)C2C(N)=O)cc1C (configuration not stated) | 7 | 7 | -1 | 0.9 | 41 | 0.6
Cc1cc(C)n2cc(CSCc3ccco3)nc2n1 | 1 | 70* | -5 | 0.3 | 9 | 0.9
N#CC1=C(N)N(c2ccc(Oc3ccccc3)cc2)C(=O)C1 | 1 | 52* | -4 | 0.5 | 46 | 0.5
O=C(NCCN1CCOCC1)C1CCC(CNS(=O)(=O)c2ccc(Cl)cc2)CC1 (configuration not stated) | -3 | 0 | 18 | 1 | 11 | 0.9
O=C(O)CCSc1nnnn1-c1ccccc1 | -3 | -14 | -2 | 1.1 | -14 | 1.1
CN(C)c1ccc(-c2nc3ccccc3n2C)cc1 | 26 | 33 | -29 | 0.7 | 56* | 0.4
COc1ccc(CNC(=O)C(C)N(Cc2ccco2)C(=O)c2snc(C(N)=O)c2N)cc1 (configuration not stated) | 10 | 64* | 4 | 0.4 | 85* | 0.2
CC(C)C[C@H](NC(=O)OC(C)(C)C)C(=O)N/N=C/C1=Cc2ccccc2OC1C (some centres not stated) | 28 | 42 | 8 | 0.6 | 8 | 0.9
O=C(C/C=N/OCc1ccc(Cl)cc1Cl)c1ccccc1 | 9 | 18 | 2 | 0.8 | 10 | 0.9
CCCCNC(=O)Cn1cnc2sc(C(=O)OCC)c(C)c2c1=O | 4 | 6 | -4 | 0.9 | -3 | 1
Cc1ccc(-n2c3c(c(=O)[nH]c2=O)C(C(F)(F)F)(C(F)(F)F)NC(=O)N3)cc1 | 5 | 1 | 25 | 1 | -9 | 1.1
COc1cc(NC(=O)c2cc(-n3cnnc3)ccc2Cl)cc(OC)c1 | 12 | 7 | 6 | 0.9 | 11 | 0.9
Cc1c(Cl)cccc1-n1nnnc1-c1cccs1 | 17 | 26 | 2 | 0.7 | 96* | 0
Cc1ccc(C(=O)Nc2ccc3c(c2)CCC3)o1 | -2 | -13 | -8 | 1.1 | 78* | 0.2
CCN(CC)c1cccc(OCC(=O)N(C)CCC#N)c1 | -1 | -7 | -1 | 1.1 | -11 | 1.1
CCOC(=O)CSC1=Nc2ccccc2C2=NC(CC(=O)NCc3ccc4c(c3)OCO4)C(=O)N12 (configuration not stated) | 11 | 33 | 0 | 0.7 | 1 | 1
Cc1cc(C(C)(C)C)cc(S(=O)(=O)NCCO)c1C | 10 | -197 | -1 | 3* | 42 | 0.6
CC(=O)c1c(C)[nH]c(C(=O)NCc2cccs2)c1C | 1 | 13 | 7 | 0.9 | 8 | 0.9
Cc1ccc(Cn2nnc3c(=O)[nH]c(C(=O)NCc4ccco4)nc32)cc1 | 2 | 4 | -3 | 1 | 1 | 1
O=C(Nc1cccn(Cc2c(Cl)cccc2Cl)c1=O)c1ccccc1Cl | 2 | 67* | 10 | 0.3 | 80* | 0.2
COc1ccccc1-n1cnnc1SC1CCOC1=O (configuration not stated) | -2 | 34 | -2 | 0.7 | 11 | 0.9
Cc1cccc(N(CC(=O)NCCC2=CCCCC2)S(C)(=O)=O)c1C | 5 | 95* | -2 | 0 | 56* | 0.4
COc1ccc(Oc2c(C=O)c3ccccc3n2C)cc1 | 6 | -34 | -12 | 1.3 | 69* | 0.3
SMILES | PostGolgi ctrl | CYP2C9 inhib | PostGolgi yeast | CYP2C9 act | CYP2C19 inh | CYP2C19 act
Cc1nnc(SCC(=O)N2CCOCC2)c2ccccc12 | -7 | -5 | 12 | 1 | -6 | 1.1
COCCNC(=O)c1ccc(Cl)c(Cl)c1 | 5 | -16 | -1 | 1.2 | -5 | 1
O=C(Cn1cnc2c(nnn2Cc2ccc(F)cc2)c1=O)NCc1ccco1 | -15 | · | -5 | · | · | ·
Cc1ccccc1CN(c1ccc(C(=O)Nc2ccccc2C(=O)NCc2ccco2)cc1)S(C)(=O)=O | 3 | 83* | -6 | 0.2 | 99* | 0
c1ccc(-n2nnnc2SCCCSc2nc3ccccc3s2)cc1 | 10 | 35 | -13 | 0.6 | 47 | 0.5
Cn1c(=O)c2c(ncn2CC(=O)Nc2ccccc2Sc2ccccc2)n(C)c1=O | 2 | 4 | 8 | 1 | 2 | 1
COc1ccc(C2=NCC(CSc3nnnn3C)S2)cc1 (configuration not stated) | 13 | 5 | 3 | 0.9 | 15 | 0.9
Cn1c(N)c(C(=O)c2cc(-c3ccccc3)nc3ccccc23)c(=O)n(C)c1=O | -8 | -6 | -7 | 1.1 | 16 | 0.8
Cc1ccc(NN2C(=O)C=C(c3ccc(Cl)cc3)C2=O)cc1 | 99* | 56* | 106* | 0.4 | -5 | 1
C=CCOc1ccccc1CN1CCSCC1 | 22 | 10 | -1 | 0.9 | 71* | 0.3
O=c1[nH]nc2n1CCCCC2 | 3 | -10 | -5 | 1.1 | -2 | 1
COc1cc(/C=C(\C#N)c2nc3ccccc3[nH]2)c([N+](=O)[O-])cc1OCc1ccccc1 | 28 | 76* | 11 | 0.2 | 43 | 0.6
CCSc1nnc(NC(=O)C(CC)(C(F)(F)F)C(F)(F)F)s1 | 10 | 98* | -2 | 0 | 33 | 0.7
O=C(CN1C(=O)c2cccc3cccc1c23)NCc1cccnc1 | 0 | -20 | -8 | 1.2 | 83* | 0.2
CCOC(=O)C1=C(C)SC2=NS(=O)(=O)CCN21 | 2 | -2 | -5 | 1 | 40 | 0.6
O=C1C(c2ccccc2)SC(=Nc2ccccc2)N1S(=O)(=O)c1ccccc1 (configuration not stated) | 27 | -5 | -2 | 1 | 4 | 1
CC(=O)c1ccc(N2CCN(C(=S)Nc3cccc(F)c3)CC2)cc1 | 5 | 13 | -6 | 0.9 | 22 | 0.8
O=C(Nc1ccc(-c2nc3ccccc3[nH]2)cc1)c1ccco1 | 4 | 39 | 0 | 0.6 | 66* | 0.3
Cc1sc2nc(CN3CCN(S(=O)(=O)c4cccc5nonc45)CC3)[nH]c(=O)c2c1C | 6 | 1 | 4 | 1 | -6 | 1.1
COc1ccc(CNc2nc3c(c(=O)n(Cc4ccc(Br)cc4)c(=O)n3C)n2C)cc1 | 25 | 63* | 6 | 0.4 | 48 | 0.5
COc1cc(CO)cc(Br)c1OCc1cccnc1 | 2 | -109 | -1 | 2.1* | 80* | 0.2
CCCC(c1nnnn1CCc1ccccc1)N1CCN(C2CCCC2)CC1 (configuration not stated) | -8 | 6 | -4 | 0.9 | 6 | 0.9
CC(C)(C)c1ccc(-c2nnc3sc(-c4ccccn4)nn23)cc1 | 35* | 43 | -3 | 0.6 | 6 | 0.9

High-throughput results: PubChem, several laboratories
